In the supplement of paper PMC8728848:
This is one part of a sample in which the strongest signals are shown more often than they occur.

Key:
Experiment in all cases: glycan array binding signal (z-score within array); higher = stronger binding
Settings in all cases: glycan notation: IUPAC condensed, linker removed; mutation: D57L
[1] = molecular target: GlcNAc(b1-2)[GlcNAc(b1-4)]Man(a1-3)[GlcNAc(b1-4)][GlcNAc(b1-2)[GlcNAc(b1-6)]Man(a1-6)]Man(b1-4)GlcNAc(b1-4)GlcNAc
In short: (§1)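 Negative Z-scores can be read as non-binding. The Z-score is calculated within each array and then averaged across arrays of one protein sequence at different concentrations or buffers and across linkers. Arrays, 3228 in all, were curated from the Consortium for Functional Glycomics database and kept only where the protein sequence was available.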

[2] = molecular target: GlcNAc(b1-3)Gal(b1-4)GlcNAc(b1-2)Man(a1-3)[GlcNAc(b1-3)Gal(b1-4)GlcNAc(b1-2)Man(a1-6)]Man(b1-4)GlcNAc(b1-4)GlcNAc
In short: as §1

[3] = molecular target: GlcNAc(b1-3)Gal(b1-4)GlcNAc(b1-3)Gal(b1-4)GlcNAc(b1-3)Gal(b1-4)GlcNAc(b1-3)Gal(b1-4)GlcNAc(b1-2)Man(a1-3)[GlcNAc(b1-3)Gal(b1-4)GlcNAc(b1-3)Gal(b1-4)GlcNAc(b1-3)Gal(b1-4)GlcNAc(b1-3)Gal(b1-4)GlcNAc(b1-2)Man(a1-6)]Man(b1-4)GlcNAc(b1-4)[Fuc(a1-6)]GlcNAc
In short: as §1

[4] = molecular target: GlcNAc(b1-3)Gal(b1-4)GlcNAc(b1-3)GalNAc
In short: as §1

[5] = molecular target: GlcNAc(b1-3)Man
In short: as §1

[6] = molecular target: GlcNAc(b1-4)Gal(b1-4)GlcNAc
In short: as §1

[7] = molecular target: Kdn(a2-6)Gal(b1-4)GlcNAc
In short: as §1

[8] = molecular target: Man(a1-2)Man(a1-3)Man
In short: as §1

[9] = molecular target: Man(a1-3)[Man(a1-6)]Man
In short: as §1

[10] = molecular target: Man(a1-3)[Man(a1-6)]Man(a1-6)[Man(a1-3)]Man
In short: as §1

[11] = molecular target: Man(a1-3)[Man(a1-6)]Man(b1-4)GlcNAc(b1-4)GlcNAc
In short: as §1

[12] = molecular target: Neu5Ac(a2-3)Gal(b1-3)GalNAc(b1-4)[Neu5Ac(a2-3)]Gal(b1-4)Glc
In short: as §1

[13] = molecular target: Neu5Ac(a2-3)Gal(b1-3)GlcNAc(b1-2)Man
In short: as §1

[14] = molecular target: Neu5Ac(a2-3)Gal(b1-3)GlcNAc(b1-2)Man(a1-3)[GlcNAc(b1-4)][Neu5Ac(a2-3)Gal(b1-3)GlcNAc(b1-2)Man(a1-6)]Man(b1-4)GlcNAc(b1-4)GlcNAc
In short: as §1

[15] = molecular target: Neu5Ac(a2-3)Gal(b1-3)GlcNAc(b1-6)GalNAc
In short: as §1

[16] = molecular target: Neu5Ac(a2-3)Gal(b1-3)GlcNAc6S
In short: as §1

[17] = molecular target: Neu5Ac(a2-3)Gal(b1-4)GlcNAc(b1-2)Man
In short: as §1

[18] = molecular target: Neu5Ac(a2-3)Gal(b1-4)GlcNAc(b1-3)Gal(b1-4)GlcNAc
In short: as §1

[19] = molecular target: Neu5Ac(a2-3)Gal(b1-4)GlcNAc(b1-3)Gal(b1-4)GlcNAc(b1-2)Man(a1-3)[Neu5Ac(a2-3)Gal(b1-4)GlcNAc(b1-3)Gal(b1-4)GlcNAc(b1-2)Man(a1-6)]Man(b1-4)GlcNAc(b1-4)GlcNAc
In short: as §1

[20] = molecular target: Neu5Ac(a2-3)Gal(b1-4)GlcNAc(b1-3)Gal(b1-4)GlcNAc(b1-3)Gal(b1-4)GlcNAc(b1-2)Man(a1-3)[Neu5Ac(a2-3)Gal(b1-4)GlcNAc(b1-3)Gal(b1-4)GlcNAc(b1-3)Gal(b1-4)GlcNAc(b1-2)Man(a1-6)]GalNAc
In short: as §1

[21] = molecular target: Neu5Ac(a2-3)Gal(b1-4)GlcNAc(b1-6)[Gal(b1-3)]GalNAc
In short: as §1

[22] = molecular target: Neu5Ac(a2-3)Gal(b1-4)[Fuc(a1-3)]GlcNAc(b1-6)[Neu5Ac(a2-3)Gal(b1-3)]GalNAc
In short: as §1

[23] = molecular target: Neu5Ac(a2-3)GalNAc
In short: as §1

[24] = molecular target: Neu5Ac(a2-6)Gal(b1-4)GlcNAc(b1-3)[Neu5Ac(a2-6)Gal(b1-4)GlcNAc(b1-6)]GalNAc
In short: as §1

[25] = molecular target: Neu5Ac(a2-6)Gal(b1-4)GlcNAc6S
In short: as §1

[26] = molecular target: Neu5Ac(a2-6)GalNAc(b1-4)GlcNAc
In short: as §1

[27] = molecular target: Neu5Ac(a2-8)Neu5Ac(a2-3)Gal(b1-3)GalNAc(b1-4)[Neu5Ac(a2-3)]Gal(b1-4)Glc
In short: as §1

[28] = molecular target: Neu5Ac9Ac(a2-3)Gal(b1-4)GlcNAc
In short: as §1

[29] = molecular target: Neu5Gc(a2-6)Gal(b1-4)GlcNAc
In short: as §1

[30] = molecular target: Neu5Gc(a2-8)Neu5Gc(a2-3)Gal(b1-4)GlcNAc(b1-3)Gal(b1-4)GlcNAc
In short: as §1

B1: PNGase F (Flavobacterium meningosepticum) (protein)
chain: GIPAPADNTVNIKTFDKVKNAFGDGLSQSAEGTFTFPADVTAVKTIKMFIKNECPNKTCLEWDRYANVYVKNKTTGEWYEIGRFITPYWVGTEKLPRGLEIDVTDFKSLLSGNTELKIYTETWLAKGREYSVDFDIVYGTPDYKYSAVVPVVQYNKSSIDGVPYGKAHTLALKKNIQLPTNTEKAYLRTTISGWGHAKPYDAGSRGCAEWCFRTHTIAINNSNTFQHQLGALGCSANPINNQSPGNWTPDRAGWCPGMAVPTRIDVLNNSLIGSTFSYEYKFQNWTNNGTNGDAFYAISSFVIAKSNTPISAPVVTNLDPHHHHHH
glycan array binding signal (z-score) [1]: -0.146 | glycan array binding signal (z-score) [2]: 0.239 | glycan array binding signal (z-score) [3]: 0.677 | glycan array binding signal (z-score) [4]: 0.274 | glycan array binding signal (z-score) [5]: 2.62 | glycan array binding signal (z-score) [6]: -0.997 | glycan array binding signal (z-score) [7]: 0.05 | glycan array binding signal (z-score) [8]: -1.18 | glycan array binding signal (z-score) [9]: 0.446 | glycan array binding signal (z-score) [10]: 3.32 | glycan array binding signal (z-score) [11]: 0.156 | glycan array binding signal (z-score) [12]: 0.797 | glycan array binding signal (z-score) [13]: -0.518 | glycan array binding signal (z-score) [14]: 0.012 | glycan array binding signal (z-score) [15]: 0.237 | glycan array binding signal (z-score) [16]: 1.09 | glycan array binding signal (z-score) [17]: 3.1 | glycan array binding signal (z-score) [18]: -0.525 | glycan array binding signal (z-score) [19]: 0.19 | glycan array binding signal (z-score) [20]: 0.914 | glycan array binding signal (z-score) [21]: 2.77 | glycan array binding signal (z-score) [22]: 0.57 | glycan array binding signal (z-score) [23]: 1.19 | glycan array binding signal (z-score) [24]: -0.712 | glycan array binding signal (z-score) [25]: 0.924 | glycan array binding signal (z-score) [26]: -1 | glycan array binding signal (z-score) [27]: -0.06 | glycan array binding signal (z-score) [28]: -1.04 | glycan array binding signal (z-score) [29]: 0.069 | glycan array binding signal (z-score) [30]: -0.629
